# Screens (PubChem)
# An excerpt weighted towards active compounds, which were near 4.5% of everything screened.
# 697 NFkB inh: inhibitors of PMA/ionomycin-induced NF-kB reporter, 697 cells, primary screen, B-cell NF-kB inhibitor project, cell-based, luminescence, uHTS; 697 B-cell NF-kB luciferase reporter, 16 h; inhibition, % at 4 µM; actives 0.33% (n = 330,000); AID 435022, 2010; in the data active = inhibition above about 35%
# Gli-Sufu block: Gli-Sufu pathway antagonists, primary screen, luciferase luminescence, Sufu-KO-LIGHT cells, uHTS; Sufu-KO-LIGHT fibroblasts, Gli luciferase reporter luminescence; inhibition, % at 5 µM; actives 0.74% (n = 340,000);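 active = inhibition above about 55%, limit read from the data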;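 note: 0% = DMSO-treated cells and 100% = wells with medium but no cells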
# Beta apoptosis: inhibitors of cytokine-induced beta cell apoptosis, primary screen, luminescence. INS-1E cytokine-induced death, ATP luminescence, 48 h; percent of positive-control rescue, neutral wells zero. protection from apoptosis, % (concentration not given with the values). actives 0.8% (n = 300,000). AID 435005, 2010;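 active = Every replicate reaches about 75%, or at least half do and their mean reaches it too, limit read from the data; inconclusive = At least half of replicates reach the limit but their mean does not; inactive = Under half of replicates reach the limit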;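 note: 0% = cytokine-treated negative control wells and 100% = positive control rescue; higher means more ATP so stronger rescue from cytokine killing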
# CSC inhib: cancer stem cell viability inhibitors, primary screen, luminescence; actives 1.1% (n = 300,000); inhibition, % at 7.5 µM; cancer stem cell-like cells viability; in the data active = inhibition above about 75%; inconclusive = no clear call, values can overlap the other calls; tested in HMLE shEcad cells
# Jurkat NFkB inh: inhibitors of induced NF-kB luciferase reporter, primary screen, TCR NF-kB activation inhibitor project, cell-based, luminescence, uHTS; actives 0.53% (n = 330,000); inhibition, % at 4 µM; Jurkat, PMA/ionomycin-induced NF-kB luciferase reporter; in the data active = inhibition above about 50%
# Mdm2-MdmX inh: inhibitors of human Mdm2-MdmX association, primary screen, cell-based, luminescence, split luciferase, SaOS-2, uHTS | inhibition, % at 8 µM | Protein Mdm4 (Homo sapiens) + E3 ubiquitin-protein ligase Mdm2 (Homo sapiens), … | SaOS-2 split-luciferase Mdm2/MdmX complementation | actives 3% (n = 330,000);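 active = inhibition of at least 50% at 8 µM in the primary screen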
# Mdm2-MdmX conf: Mdm2-MdmX complex disruptors, retested hits, confirmation, luminescence, single concentration; shares compounds with Mdm2-MdmX inh; Mdm2-MdmX binding, luminescent assay; inhibition, % at 8 µM; actives 55% (n = 10,000); AID 489028, 2010; in the data active = inhibition above about 40%
# Full FLuc ctr: full-length luciferase signal inhibition, confirmation, counter-screen for Mdm2/MdmX interaction inhibitor project, cell-based, single concentration, SaOS-2; shares compounds with Mdm2-MdmX inh; SaOS-2 full-length luciferase counterscreen, luminescence; inhibition, % at 8 µM; actives 77% (n = 6,200); AID 504607, 2011;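 active = mean inhibition at 8 µM reaching about 37%, which flags the compound as non-specific, limit read from the data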;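 note: p53-null SaOS-2 cells with luciferase driven by a doxycycline-inducible promoter; compound on cells about two nights before reading with doxycycline added after day one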
# * marks the source's active call; other numbers are inactive results; ? = inconclusive; / = no result shown.
SMILES,697 NFkB inh,Gli-Sufu block,Beta apoptosis,CSC inhib,Jurkat NFkB inh,Mdm2-MdmX inh,Mdm2-MdmX conf,Full FLuc ctr
O=C1/C(=C/c2ccccc2)Nc2ccccc21,4,7,-4,-5,6,-15,/,/
Nc1ccc(C(=O)N2CCN(S(=O)(=O)c3ccc4c(c3)OCCCO4)CC2)cc1[N+](=O)[O-],-4,8,-5,-12,16,10,/,/
Cc1nc2c(-c3ccc(Cl)cc3)c(C)[nH]n2c(=O)c1Cc1ccccc1,16,20,98*,-9,4,53*,61*,55*
CC(=O)Nc1ccc(-c2cc(-c3ccc(NC(C)=O)cc3)nc(-c3ccccc3)n2)cc1,-36,-6,-1,-1,-16,58*,34,/
N=c1n(CCN2CCCCC2)c2ccccc2n1CC(=O)c1cccc([N+](=O)[O-])c1,-5,21,43,7,10,73*,15,/
COc1cc(OC)c(NS(=O)(=O)c2cc(Br)cnc2N)cc1Cl,13,3,-4,-12,8,7,/,/
CC(C)CCNC(=O)C(c1ccncc1)N(Cc1cccs1)C(=O)Cn1nnc(-c2ccc(F)cc2)n1 (stereo not given),-47,5,33,-12,5,68*,60*,26
NC(=O)c1cc2ccncc2c2ccccc12,10,-19,-43,-4,38,90*,94*,51*
COc1ccc([C@@H]2[C@@H]3C(=O)N(C(C)(C)C)C(=O)[C@@H]3[C@]3(Cc4ccccc4)C(=O)N(c4ccc(Br)cc4)C(=O)N23)cc1,-24,-13,17,13,9,63*,71*,36
O=C(NC1CCCCC1)C(c1ccco1)N(CCc1ccccc1)C(=O)C(F)(F)F (stereo not given),16,0,8,19,9,11,/,/
Cc1ccc(C(=O)c2sc(Nc3ccccc3)c(C#N)c2N)cc1,-8,-8,4,45,6,39,/,/
O=C(NCCOc1ccccc1F)c1ccc2c(=O)n3c(nc2c1)CCC3,-95,-59,-4,-7,-95,-27,/,/
CN(C)CCNc1ncnc2c1sc1nc(N3CCOCC3)c3c(c12)CC(C)(C)SC3,5,-5,11,-9,-5,70*,45*,75*
CCCCCCCCCCCCN1[C@@H](CC(=O)OC)c2cc(F)ccc2S1(=O)=O,-1,25,7,6,-9,11,/,/
O=c1cc(Nc2ccc3c(c2)OCCO3)[nH]c(=O)n1C1CCCCC1,23,-21,4,-3,43,55*,53*,58*
CCOc1ccc(S(=O)(=O)N2CCCCC2)cc1NC(=O)Cc1ccsc1,33,-2,-4,/,5,40,/,/
CN1C2CCC1/C(=C\c1ccccc1F)C(=O)/C2=C/c1ccccc1F,-46,9,4,23,18,59*,41*,35
Cc1ccc(/C=C2\SC(=S)N(CCCC(=O)N3CCOCC3)C2=O)cc1,19,4,-4,-6,24,56*,40,30
CCOC(=O)c1c(C)[nH]c(C(=O)CN(C)CC(=O)Nc2ccccc2Cl)c1C,-11,-20,-3,7,-17,12,/,/
Cc1ccc(Cn2nnnc2CN2CCC(c3nc4ccc(Cl)cc4[nH]3)CC2)cc1,18,35,9,18,45,58*,38,46*
COc1ccc(C(=O)NCC(=O)N/N=C/c2cccc(OC(=O)c3ccco3)c2)cc1OC,-8,-9,-3,-5,0,-16,/,/
Cc1csc2nc(O)c(C(=O)NCCCc3ccccc3)c(=O)n12,12,-5,/,-3,12,61*,70*,21
CCOC(=O)C1=CNS(=O)(=O)NC1CCc1ccccc1 (stereo not given),-13,1,/,/,/,-10,/,/
C[C@H]1[C@H](C)CC[C@]2(C(=O)O)CC[C@]3(C)C(=CC[C@@H]4[C@@]5(C)CC[C@H](O)C(C)(C)[C@@H]5CC[C@]43C)[C@H]12,5,-3,22,66,-21,78*,15,/
CN(CC(=O)Nc1cccc(F)c1)C(=O)c1ccccc1Sc1ccccc1C#N,7,0,-1,-7,4,13,/,/
SMILES,697 NFkB inh,Gli-Sufu block,Beta apoptosis,CSC inhib,Jurkat NFkB inh,Mdm2-MdmX inh,Mdm2-MdmX conf,Full FLuc ctr
O=C(Cc1cccc(NC(=O)C2CCCN(C(=O)C3CCCC3)C2)c1)Nc1ccc(C(=O)N2CCCCC2)cc1 (stereo not given),/,6,/,/,/,/,/,/
CCOC(=O)c1c(NC(=O)CSc2nc3ccccc3[nH]2)sc2c1CC(C)(C)NC2(C)C,-37,16,5,2,5,44,/,/
CC(C)C(=O)Nc1ccc(NC(=O)c2ccc(COc3ccccc3)cc2)cc1,-20,14,3,-4,-11,72*,23,90*
CCC(=O)Nc1ccc(C(=O)Cn2ncc(Cl)c(Cl)c2=O)cc1,-26,6,-29,?,-11,86*,63*,43*
O=C(Cn1nnc(-c2ccccc2)n1)N/N=C/c1cccc([N+](=O)[O-])c1O,12,14,-2,-1,-5,7,/,/
COc1ccccc1C/C(N)=N/OC(=O)c1ccc(C)c([N+](=O)[O-])c1,9,-6,-2,-8,2,2,/,/
N/C(=N\OC(=O)c1ccc(F)cc1)c1ccccc1,-72,-25,-4,-1,-67,-73,/,/
NC(=O)N/N=C/c1c(Sc2nnnn2-c2ccccc2)nc2ccccn2c1=O,-44,17,-51,25,23,62*,50*,23
Cn1c(=O)c(Nc2ccc(Cl)cc2)c2c3c(cccc31)C(=O)c1ccccc1-2,4,8,-2,38,19,51*,15,/
COc1cccc(/C=N/Nc2cc(-n3nc(C)cc3-c3ccccc3)ncn2)c1O,2,41,/,/,19,59*,78*,50*
Cc1cccc(OCCN2C(=O)C(=O)c3cccc(C)c32)c1,-16,-19,/,/,3,24,/,/
Cc1ccc2c(c1)c(N=NC(N)=S)c(O)n2Cc1ccccc1,19,11,3,-4,1,35,/,/
O=c1c(O[C@@H]2O[C@H](CO)[C@@H](O)[C@H](O)[C@H]2O)c(-c2ccc(O)c(O)c2)oc2cc(O)cc(O)c12,0,/,/,/,-1,52*,15,/
